Gal4-VP16 FLuc = counter-screen for ROR gamma inhibitors: Gal4-VP16 reporter; Drosophila S2 Gal4-VP16 UAS-luciferase, luminescence, 20 h; Potency, µM (titrated, usually from 53.6 µM), for inactives: at the highest dose activity, negative = inhibition, hits mostly inhibitors; hit rate 3.5% among 310,000;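 further: Gal4-VP16 expression switched on by copper sulfate through the metallothionein promoter; potency means the concentration at half of the fitted maximal effect; on the % scale 0 is the no-effect control and ±100 the full control effect; nearly all actives have a fitted effect of over 50% in size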
MCF10A rerep = inducers of DNA re-replication in MCF 10A breast cells | AID 624296 | hit rate 2.9% among 350,000 | Potency, µM (highest dose often 46.1 µM), for inactives: at the highest dose activity, positive = re-replication, usual class: activators | MCF 10A DNA re-replication, Hoechst nuclear intensity, 48 h; further: potency means the concentration at half of the fitted maximal effect; % of control where 0% means no effect; nearly all actives have a fitted effect of over 50% in size
SW480 rerep = induces DNA re-replication in SW480 colon adenocarcinoma cells. SW480 DNA re-replication, Hoechst DNA content imaging, 48 h. Potency, µM (series often up to 46.1 µM), without a hit: at the highest dose re-replication activation, most hits filed as activators. hit rate 1.8% among 340,000; further: potency means the concentration at half of the fitted maximal effect; % of control where 0% means no effect; nearly all actives have a fitted effect of over 55% in size
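Image-based read-out: total Hoechst fluorescence of nuclei (405 nm excitation, 500-530 nm emission), with hits raising the fraction of high-intensity nuclei. SW480 colon cells incubated 48 hr with compounds at 37 C.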
BCR signal inh = chronic active BCR signaling inhibition. hit rate 0.05% among 340,000. ABC-DLBCL IkBa-CBG/CBR reporter, luminescence ratio, 4 h. Potency, µM (series often up to 46.1 µM), without a hit: at the highest dose activity change, negative = inhibition, usual class: inhibitors. AID 493014; active means well fitted inhibition curve with a large enough effect in the signal ratio, with a control signal flat, not every such curve was filed as active; inconclusive means small, poorly fitted or top-dose-only effect, or effect the other way, or a change in a side signal; the % refers to the signal ratio;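 further: potency means the concentration at half of the fitted maximal effect; plate controls were basal doxycycline-induced cells for no effect and cells given 10 µM MG132 for full effect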
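Compounds up to 46 uM were incubated four hours with TMD8 cells whose green CBG68 luciferase is fused to IkappaBalpha; red CBR luminescence normalised the signal, and concentration-effect curves were fitted to fusion, red and ratio data.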
Giardia killer = kills Giardia lamblia; Giardia lamblia trophozoite viability; activity change, % at 7.66 µM, hits read low; hit rate 0.15% among 340,000; in the data active means activity change below about -80%; inconclusive means between about -30% and that limit;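 further: parasites exposed to compound for two days anaerobically before the ATP read; on the % scale 0 is the no-effect control and ±100 the full control effect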
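ATP-content bioluminescence gauges trophozoite survival. Cells (100/well) receive compound and incubate anaerobically for 48 hrs at 37 deg C; detection reagent follows for 15-30 min at room temperature.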
RORg inh = inhibitors of mouse ROR gamma transcriptional activity | P51450 | Drosophila S2 Gal4-RORgamma UAS-luciferase reporter, 20 h | Potency, µM (series often up to 53.6 µM), without a hit: top-dose activity change, negative = inhibition, usual class: inhibitors | hit rate 5.4% among 310,000 | AID 2551; further: potency means the concentration at half of the fitted maximal effect; on the % scale 0 is the no-effect control and ±100 the full control effect; nearly all actives have a fitted effect of over 60% in size
Target sequence (P51450 whole entry, looked up, the tested form may be a part): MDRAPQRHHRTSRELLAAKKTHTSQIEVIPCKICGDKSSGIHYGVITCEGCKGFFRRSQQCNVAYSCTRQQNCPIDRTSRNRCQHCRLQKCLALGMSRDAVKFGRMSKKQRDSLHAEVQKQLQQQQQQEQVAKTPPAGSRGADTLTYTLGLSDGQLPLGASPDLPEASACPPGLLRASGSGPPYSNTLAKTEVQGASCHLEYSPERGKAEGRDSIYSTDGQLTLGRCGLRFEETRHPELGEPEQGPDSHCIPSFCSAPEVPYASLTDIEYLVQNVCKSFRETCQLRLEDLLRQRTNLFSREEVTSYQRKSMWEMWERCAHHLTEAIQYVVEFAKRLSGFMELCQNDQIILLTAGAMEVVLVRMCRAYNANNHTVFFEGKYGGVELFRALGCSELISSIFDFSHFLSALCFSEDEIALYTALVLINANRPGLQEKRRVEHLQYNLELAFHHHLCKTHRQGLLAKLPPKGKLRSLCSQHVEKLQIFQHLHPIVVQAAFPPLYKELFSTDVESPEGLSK
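In this cell-based reporter format, copper sulfate (700 uM final) drives Gal4–ROR gamma fusion expression from a metallothionein promoter in Drosophila Schneider cells; compounds preincubated 1 hr, reporter read after 20 hr at ambient temperature.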
Numbers without * were called inactive; ? = inconclusive; nt = no result shown; [ ] = dose if it differs, or a comment. Compounds with a hit are over-represented: about 8.3% of the library has one in this group of screens. Unless noted, the call rests on the fitted dose curve; in most records, active means well fitted curve in the direction sought with a large enough effect; inconclusive means small, poorly fitted or top-dose-only effect, or another doubt; inactive means no such curve, though single readings can be large; an effect the other way counts as inactive or inconclusive.

SMILES	Gal4-VP16 FLuc	MCF10A rerep	SW480 rerep	BCR signal inh	Giardia killer	RORg inh
Cc1cc(=O)oc2cc(OCC3CC(c4ccccc4)=NO3)ccc12 (stereo not drawn)	27.9%	4.11µM*	5.17µM*	?	7.0	22.0%
CC1SC(=NC(=O)c2ccncc2)NC1=O (stereo not drawn)	26.5%	5.5%	3.6%	0.0%	13.8	13.9%
Cc1cccc(NC(=S)Nc2cccc(C(F)(F)F)c2)n1	?	8.2%	-1.6%	?	19.8	1µM*
C#CCOc1ccc2c3c(c(=O)oc2c1)CCCC3	0.9%	6.0%	-4.4%	?	7.9	-7.3%[1.91 µM]
Cn1c(=O)c2c(-c3ccccc3)n(-n3cnnc3)cc2n(C)c1=O	?	11.0%	?	?	4.4	17.8µM*
CN(C)S(=O)(=O)c1ccc(C(=O)Nc2nnc(-c3ccc4c(c3)CCCC4)o2)cc1	0.0891µM*	13.1%	-1.8%	11.2%	-3.3	0.126µM*
CCN1CCc2c(sc(NC(=O)Nc3ccc(Cl)c(Cl)c3)c2C(N)=O)C1	-19.0%	9.2µM*	14.6µM*	?	-8.4	36.4%
CN(Cc1ccccc1F)C(=O)CCNC(=O)c1ccc(C(C)(C)C)cc1	nt	1.1%	1.0%	-4.7%	5.4	nt
Cn1c(SCC(=O)N/N=C/c2ccc([N+](=O)[O-])s2)nnc1-c1ccc(Cl)cc1	17.8µM*	?	?	?	7.8	?
O=C(COc1c(Br)cc(Br)c2cccnc12)Nc1ccccc1F	20µM*	6.1%	-1.0%	0.4%	4.7	?
CCOC(=O)c1c(NC(=O)CSc2nnnn2-c2ccc3c(c2)OCCO3)sc(C)c1C	1.1%	18.4µM*	29.8%	3.8%	-2.0	17.1%
c1ccc(-c2cc3nccc(-c4ccccn4)n3n2)cc1	2.7%	9.9%	-2.4%	?	-26.7	28.5%
CC(C)CN1CC(C)C(=O)N(c2ccccc2)C1=O (stereo not drawn)	nt	-2.3%	-5.7%	nt	2.5	nt
CCCn1c(SCC(=O)Nc2ccccc2OC)nnc1-c1ccco1	1.1%	6.51µM*	9.2µM*	-3.5%	-9.8	-0.4%
CC(C)(C)NC(=O)C(c1ccncc1)N(Cc1cccs1)C(=O)Cn1nnc(-c2ccc(F)cc2)n1 (stereo not drawn)	-2.6%	10.3µM*	19.9%	?	-22.8	28.3%
COC(=O)c1c(C)oc2ccc(N(C(=O)c3ccncc3)S(=O)(=O)c3ccccc3)cc12	?	26.5%	-3.2%	?	6.2	-27.1%
Cc1nc(NC(=O)/C=C/c2ccccc2)sc1C(=O)Nc1ccccc1	-20.0%	20.6µM*	?	?	-12.4	-30.3%
Cc1ccc(C(=O)NN2C(=O)c3ccc(S(=O)(=O)c4ccc(C(=O)O)cc4)cc3C2=O)cc1	4.5%	22.8%	?	?	-0.4	-20.9%
Cc1ccc(C)c(N2CCN(C(=O)c3csc4ccccc34)CC2)c1	-21.7%	16.4µM*	2.6%	3.6%	38.0	?
COC(=O)NC1(C(=O)O)CCCC1	-3.1%	-6.7%	-1.4%	-3.0%	15.3	10.0%
COc1ccc2nc(NNC(=O)COc3ccccc3)sc2c1	-7.0%	0.4%[9.22 µM]	0.4%	-2.1%	5.4	7.08µM*
O=C(CCc1ccco1)CCc1ccco1	nt	-1.4%	-12.5%	nt	-20.0	nt
Nc1nc(CSc2nc3ccccc3s2)nc(N2CCCCC2)n1	12.6µM*	?	22.4%	1.8%	-0.9	6.31µM*
O=c1[nH]cc(COCC(F)CCl)c(=O)[nH]1 (stereo not drawn)	-9.1%	1.0%	-7.5%	?	-3.6	-2.7%
COc1ccc(-c2nnc(SCC(=O)Nc3ccc(Cl)cc3)n2C)cc1	-8.9%	3.26µM*	14.6µM*	0.5%	-3.7	-23.5%
SMILES	Gal4-VP16 FLuc	MCF10A rerep	SW480 rerep	BCR signal inh	Giardia killer	RORg inh
O=c1oc(-c2ccc(O)c(O)c2)cc2cccc(O)c12	nt	7.31µM*	16.4µM*	?	3.9	nt
Cc1cccc(NC(=O)C2COc3ccccc3O2)n1 (stereo not drawn)	21.2%	?	-6.5%	?	4.8	22.2%
Cc1ccc(C2C=NN(c3ccccc3)C2=O)cc1 (stereo not drawn)	-13.6%	-2.0%	-3.3%	?	-23.1	-17.6%
COc1ccc(/C=N/Nc2ncc(C(F)(F)F)cc2Cl)cc1OC	3.55µM*	?	-0.7%	?	21.0	?
CC(=O)c1ccc(NS(=O)(=O)c2ccc(C)cc2)cc1	-8.6%	?	-3.7%	?	4.0	20.8%
O=C1C2C(C(=O)N1/N=C/c1ccc(N3CCCCC3)o1)C1C=CC2C12CC2 (stereo not drawn)	3.16µM*	18.4µM*	?	11.8%	8.0	-15.1%
CCNC(=O)NCc1cccc(Cl)c1	-10.1%	1.4%	-1.8%	nt	nt	2.2%
COc1cccc(/C=N/NC(=O)c2c(C)nc3ccc(Cl)cn23)c1O	3.98µM*	?	0.259µM*	?	-6.3	3.16µM*
O=C(CCCc1ccccc1)Nc1ccccn1	14.6%[10 µM]	1.5%	7.9%	0.1%	-4.9	21.6%
CN(Cc1cc(Cl)cc(Cl)c1)CC(C(=O)c1ccccc1)c1ccccc1 (stereo not drawn)	nt	16.4µM*	13µM*	nt	2.4	nt
NNC(=O)c1cc2cc(Oc3ccccc3)ccc2[nH]1	-13.0%	?	5.8µM*	7.4%	0.0	-0.2%[1.91 µM]
Cc1cc(N/N=C/c2ccccc2Cl)nc(NCc2ccccc2)n1	?	16.4µM*	?	?	-11.2	?
COc1ccc(C2(C)NC(=O)N(CC(=O)c3cc(C)n(C4CC4)c3C)C2=O)cc1OC (stereo not drawn)	nt	9.8%	-1.3%	?	-11.9	nt
O=C(O)c1ccc(NC(=S)NC(=O)c2cccnc2)cc1	-22.6%	-9.1%	1.1%	?	5.8	?
CCOc1ccccc1Oc1cn[nH]c1-c1ccc(OCC(=O)NN)cc1O	-3.1%	7.2%	-0.3%	-2.8%	-4.9	0.1%
Cc1cc(C)nc(Sc2ncnc(N)c2[N+](=O)[O-])n1	8.91µM*	20.6µM*	?	?	4.9	6.31µM*
Cc1[nH]c2ccc(F)cc2c(=O)c1SC(F)(F)C(F)C(F)(F)F (stereo not drawn)	-10.2%	-3.1%	14.2%	?	8.3	7.3%
COc1ccc(NC(=O)N(C)C[C@H]2Oc3ccc(NS(=O)(=O)c4c(C)noc4C)cc3C(=O)N([C@H](C)CO)C[C@@H]2C)cc1	nt	0.6%	15.4%[9.22 µM]	-3.1%	-14.3	nt
c1ccc(-c2nnnn2-c2ccccc2)cc1	-8.3%	4.0%	?	-3.3%	-17.5	18.4%
O=C1ON=C(c2ccccc2)/C1=C/c1ccc(-c2ccccc2[N+](=O)[O-])o1	10µM*	?	?	?	0.7	?
COc1cc(OC)cc(-c2c(-c3cccs3)c3cc(-c4ccc(C(N)=O)cc4)ccc3n2C)c1	nt	16.4µM*	?	2.8%	-2.0	nt
CN(C)c1ccc(NS(=O)(=O)c2ccc(Cl)cc2)cc1	-17.1%	1.4%	20.6µM*	6.2%	-11.2	33.8%
S=c1[nH]nc(-c2cc(-c3ccccc3)n[nH]2)n1/N=C/c1cccc(Cl)c1	?	23.1µM*	?	1.7%	-17.9	?
